Screening data deposited in PubChem BioAssay by The Scripps Research Institute Molecular Screening Center.
In the library only some 2% were active in any assay of this set; here they are far more common.
CHO-K1 Ca ag: nonselective activator or artifact in parental CHO-K1 cells | AID 602248 | Fluo-8 calcium fluorescence; scaled to maximal ATP response, vehicle zero | 360,000 compounds, 0.48% hits | activation, % at 3 µM; in the data active = activation above about 15%;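 note: untransfected CHO-K1 host cells lacking M1 receptor as counterscreen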
CHO-K1 Ca antag: counter-screen for M1 antagonists: effect in parental CHO-K1 cells | AID 602250 | inhibition, % at 3 µM | ATP-induced calcium, Fluo-8 fluorescence | 360,000 compounds, 0.6% hits;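 active = inhibition above a per-plate cutoff, the plate's mean sample inhibition plus 3 SD, cut at about 24% in these data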
CHRM4 PAM: potentiates acetylcholine response at human M4 receptor. 360,000 compounds, 0.4% hits. activation, % at 3 µM. AID 624126. CHO-K1 hM4/Gqi5, Fluo-8 calcium fluorescence, ACh EC20; 0% = ACh EC20, 100% = maximal ACh;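 active = activation above its plate's cutoff, the mean activation of sample wells plus 3 SD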
Target sequence (P08173 whole entry, looked up): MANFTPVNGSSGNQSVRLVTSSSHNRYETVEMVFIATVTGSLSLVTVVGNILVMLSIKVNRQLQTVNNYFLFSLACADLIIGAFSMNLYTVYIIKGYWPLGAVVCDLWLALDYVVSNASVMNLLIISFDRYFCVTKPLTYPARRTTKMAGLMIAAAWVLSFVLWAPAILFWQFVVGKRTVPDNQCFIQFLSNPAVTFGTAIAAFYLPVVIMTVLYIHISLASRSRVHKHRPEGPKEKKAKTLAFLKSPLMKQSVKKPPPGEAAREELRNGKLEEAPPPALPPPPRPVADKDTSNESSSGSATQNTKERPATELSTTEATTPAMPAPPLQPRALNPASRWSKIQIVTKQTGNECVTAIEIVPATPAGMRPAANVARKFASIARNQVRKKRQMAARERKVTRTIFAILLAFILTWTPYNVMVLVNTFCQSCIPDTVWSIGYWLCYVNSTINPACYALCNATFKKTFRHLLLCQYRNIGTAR
CHO-K1 Ca PAM: nonselective activator or artifact in parental CHO-K1 calcium assay. ATP EC20, Fluo-8 calcium fluorescence; 0% at ATP EC20, 100% at ATP max. activation, % at 3 µM. 360,000 compounds, 0.02% hits. AID 602247;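 active = activation above the run cutoff, the mean activation of all test compounds plus 3 SD, cut at about 40% in these data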;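 note: peak over basal fluorescence ratio in a 140 s read after ATP addition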
CHRM4 agonist: agonists of human muscarinic M4 receptor (CHRM4) | P08173 | CHO-K1 hM4/Gqi5, Fluo-8 calcium fluorescence; vehicle 0%, full acetylcholine response 100% | activation, % at 3 µM | 360,000 compounds, 0.14% hits;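 active = activation above the run mean over all test wells plus 3 SD, cut at about 32% in these data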;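 note: peak over basal fluorescence ratio per well then scaled between controls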
CHRM4 antagonist: blocks acetylcholine activation of human M4 receptor; P08173; CHO-hM4 cells, ACh EC80, Fluo-8 calcium fluorescence; inhibition, % at 3 µM; 360,000 compounds, 0.73% hits; AID 624125;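 active = inhibition above its plate's cutoff, the mean inhibition of sample wells plus 3 SD, cut at about 27% in these data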
Each line names hits and unclear results; the compound was inactive in the other large screens.

CCOC1=C2CN(S(=O)(=O)c3ccc(C)cc3)[C@@H](c3cccs3)C[C@H]2[C@H]2C(=O)N(c3ccccc3)C(=O)[C@H]2C1	CHO-K1 Ca antag 27
CCOc1ccc(S(=O)(=O)NCCC(=O)NCC2(N3CCCCC3)CCCCC2)cc1	none
O=C(c1cc(COc2cccc(C(F)(F)F)c2)on1)N1C[C@@H]2CCC[C@H]1C2	none
CC(C)(C#CC(O)(c1ccccc1)c1ccccc1)N1CCCC1	CHRM4 antagonist 79.3
Cc1cc(/C=C2/NC(=O)NC2=O)c(C)n1-c1ccccn1	none
COc1ccc(S(=O)(=O)NC2(C(F)(F)F)NC(=O)N(CCc3ccccc3)C2=O)cc1 (centres undefined)	none
O=C(Nc1ccccc1)Nc1nnc([C@H]2C[C@H](O)[C@@H](CO)O2)s1	CHO-K1 Ca antag 26
COc1ccc(/C=C/C(=O)NC(=S)NNC(=O)c2cnccn2)cc1	none
CCn1c(Cc2ccccc2)n[nH]c1=S	none
Cc1c(P(=S)(c2ccccc2)c2ccccc2)[n+]2ccccc2n1CCc1ccccc1	CHRM4 antagonist 56
Cc1ccc(C(=O)NCc2ccc3c(c2)OCO3)cc1Cl	CHO-K1 Ca antag 24.4
O=c1nc2n(c3ccc(Br)cc13)CCS2	CHRM4 antagonist 33
C[N+]12CCC(CC1)C(OC(=O)C(O)(c1ccccc1)c1ccccc1)C2 (centres undefined)	CHRM4 antagonist 99.6
CCOC(=O)c1ccc(NC(=O)CSc2nc3cccnc3n2C)cc1	CHO-K1 Ca antag 34
COC(=O)c1ccc(NC(=O)CN2CCN(CC#N)CC2)cc1	none
COc1ccc(C(=O)CSc2nc3cccnc3n2C)cc1	CHO-K1 Ca antag 28
Cc1ccc(N/C(N)=N/c2nc(C)cc(N3CCCCC3)n2)c(C)c1	CHO-K1 Ca antag 25.2
COc1ccc(N2CCN(C(=O)COC(=O)c3oc4ccc(OC)cc4c3C)CC2)cc1	CHO-K1 Ca ag 15.8
COC(=O)c1cc2c(ccn2-c2ccc(F)cc2)n1Cc1cccc(OC)c1	none
Cc1onc(-c2ccccc2)c1C(=O)NC(=S)NNC(=O)c1ccccc1O	CHO-K1 Ca ag 77.0, CHRM4 agonist 44.2
CCN(CC)C(=O)C1=C(C)N(CCC2=CCCCC2)C(=O)C(CC(=O)NCC2CCCCC2)C1 (centres undefined)	CHO-K1 Ca antag 25
Cc1ccc(S(=O)(=O)CC(=O)Nc2nccs2)cc1	none
Cc1ccc(SCc2cc(=O)[nH]c(/N=C(\N)Nc3ccc(C)c(C)c3)n2)cc1	none
CC(=O)Nc1ccc(NC(=O)COc2cccc3c2OC(C)(C)C3)cc1	none
Cc1ccc([N+](=O)[O-])c(OCCCN2CCC(Cc3ccccc3)CC2)c1	CHRM4 agonist 39
c1cc2c(cc1Cn1cnnn1)OCO2	none
Cc1noc(/C=C/c2ccco2)c1S(=O)(=O)N1CCC(C(=O)N2c3ccccc3CC2C)CC1 (centres undefined)	CHO-K1 Ca antag 25.9
CCOC(=O)c1c(NC(=O)COC(=O)c2nccnc2N)sc(C(=O)N(C)C)c1C	none
CCC1(c2ccccc2)NC(=O)N(CC(=O)Nc2ccccc2N2CCCCC2)C1=O (centres undefined)	CHO-K1 Ca ag 38
O=c1oc(-c2ccccc2NS(=O)(=O)c2ccc(F)cc2)nc2ccccc12	none
CCn1cc(C(=O)N[C@H](C(=O)O)C(C)C)c(=O)c2cc3c(cc21)OCO3	none
OCCNC(=S)NCCc1ccccc1	none
NC(Cc1ccc(Cl)cc1)c1csc(Nc2ccc(-c3ccccc3)nn2)n1 (centres undefined)	CHRM4 agonist 38.1
CC(NC(=O)C1CCN(CCOc2ccc(Cl)cc2)CC1)c1cccc2ccccc12 (centres undefined)	none
C=C1/C=C(\C)C(C)(O)CC(O)CC(=O)C(O)C(O)C(C)CC(C)OC(=O)/C(C)=C/CC/C=C/C(OC)C(O)CC(C)C1 (centres undefined)	none
COc1cc(/C=C/C(=O)NC(=O)c2ccccc2O)ccc1O	none
CCOC(=O)Cn1nc(C)c(NC(=O)c2ccc(Br)o2)c1C	none
CC1(C)Oc2ccc3ccc(=O)oc3c2/C(=C/Nc2ccc(O)cc2)C1=O	none
Cc1cc(/C=N/NC(=O)c2ccc(O)cc2)c(C)n1C1CC1	CHO-K1 Ca antag 28
CCc1nc2ccc(C(=O)NC3CCN(Cc4ccccc4)CC3)cn2c1N(CC)Cc1cccc(Br)c1	none
C=C(C)C1CC=C(C)/C(=N/NC(=O)COc2ccc(Cl)cc2)C1 (centres undefined)	CHRM4 PAM 20
Cc1ccsc1C(=O)N1CCC1(C)C(=O)NS(=O)(=O)c1ccc(Br)cc1 (centres undefined)	none
CC1CN(c2nnc(-c3ccccc3)c3ccccc23)CC(C)O1 (centres undefined)	none
CN(C)Cc1ccccc1C(O)(c1ccccc1)c1ccccc1	none
COc1ccc(NC(=O)CCNC(=O)c2ccc([N+](=O)[O-])cc2)cc1S(=O)(=O)N1CCCCC1	CHRM4 PAM 21.8
O=C1CN(C(=O)COC(=O)CNS(=O)(=O)/C=C/c2ccccc2)c2ccccc2N1	none
Cc1ccc(-n2c(C)cc(/C=C3\NC(=O)NC3=O)c2C)c(C)c1	CHRM4 antagonist 34.9
O=C(c1ccccc1)c1ccc2nc(-c3ccc(NC(=O)c4ccccc4Br)cc3)[nH]c2c1	CHRM4 antagonist 28
Cc1cc(OCC(=O)Nc2sc3c(c2C#N)CC(C)(C)NC3(C)C)c(C(C)C)cc1Cl	none
CC1(C)O[C@@H]2[C@H](O1)[C@@H](COS(=O)(=O)O)O[C@H]2n1cc(Br)c(=O)[nH]c1=O	CHRM4 PAM 25
COc1ccc(NC(=S)N(CCCN2CCCC2)Cc2cccn2Cc2ccc(Cl)cc2)cc1Cl	none
CCCc1c(O)nc(SCC(=O)N2CCCCC2)[nH]c1=O	none
CCOC(=O)c1ccc(NC(=S)NN)cc1	CHRM4 PAM 20
Cc1cc2c(Nc3ccccc3)ncnc2s1	none
CCOC(=O)c1ccccc1NC(=O)CSC(C)C(=O)Nc1cc(C)on1 (centres undefined)	none
CCNc1nc(N2CCCC2)nc(N2CCCC2)n1	none
COc1cnn(-c2ccc(C)cc2)c(=O)c1Cl	CHO-K1 Ca antag 25.5
Cc1ccc(COc2coc(CN3CCN(C(=O)c4ccco4)CC3)cc2=O)cc1	none
Cc1ccccc1OCc1n(CC(=O)OC2CC(C)CCC2C(C)C)c2ccccc2[n+]1C (centres undefined)	CHRM4 antagonist 35
CC(NC(=O)NC(=O)c1cccc(Cl)c1)c1ccccc1 (centres undefined)	none
CCCCCn1c(CN2CC(C)OC(C)C2)nc2c1c(=O)n(C)c(=O)n2C (centres undefined)	CHO-K1 Ca antag 23.8
